Data reported in PubChem BioAssay AID720647 (Broad Institute, 2013).
Several values for one entry are separate records, joined by “and”; a condition that tells them apart may be missing. Equal entries are not always repeated. Out of some 380,000 compounds screened, about 1,300 (0.34%) were called active.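 The calls were made as follows: active = drop in luminescence signal, shown as inhibition above about 50% in the replicate tests (limit read from the data, passing the limit was not always enough); inconclusive = probably only some replicates passing the limit; inactive = the rest.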 The entries come from a sample that favours actives as a whole. A structure can be active in one record and inactive in another.

System: Drosophila bursicon receptor LGR2 (rickets)
Assay: inhibitors of bursicon-induced LGR2 CRE-luciferase signal, primary screen, cell-based, HEK293, CRE-luciferase reporter, bursicon stimulation (AID 720647);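 also: agonist challenge used bursicon conditioned medium at about half maximal strength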
Conditions: bursicon-stimulated, 4 h, at 9.99 µM, stronger effect = higher value

Structure (SMILES) | inhibition
Cc1ccc(S(=O)(=O)NCC[C@@H]2CC[C@@H](NC(=O)CCN3CCCCC3)[C@@H](CO)O2)cc1 | 3.54% (inactive)
C[C@H]1CN([C@@H](C)CO)C(=O)c2cc(C3=CCCCC3)cnc2O[C@@H]1CN(C)C(=O)c1ccc(F)cc1 | 2.17% (inactive)
O=C(NC1=CC(=O)c2ccccc2C1=O)c1ccccc1 | 61.4% (active)
Cc1cc(C(=O)CSc2nc(N)cc(=O)[nH]2)c(C)n1-c1cccc(F)c1 | 1.57% (inactive)
CSc1ncnc2c1ncn2CC(=O)C1CCC2C3CCC4=CC(=O)CCC4(C)C3CCC12C (configuration not stated) | 89.8% (active)
N[C@@H](Cc1ccccc1)C(=O)N1CCOCC1 | -3.78% (inactive)
COCC(=O)N1[C@H](C(=O)N2CCN(C)CC2)[C@@H](CO)[C@@H]2Cn3c(ccc(C4=CCCC4)c3=O)[C@@H]21 | -13.3% (inactive)
COc1ccc2c3c(n(C)c2c1)[C@@H](CO)N(C(=O)Nc1ccc(F)cc1)CC31CN(C(=O)NC(C)C)C1 | -1.12% (inactive)
COc1cccc2cc(C(=O)NCc3ccc(C)cc3)c(=N)oc12 | -0.361% (inactive)
CCC(=O)Nc1ccc2c(c1)OC[C@H](C)N(CC1CCCCC1)C[C@@H](C)[C@H](OC)CN(C)C2=O | 4.64% (inactive)
O=S(=O)(Nc1ccc(O)c2ccccc12)c1ccc(OC(F)(F)F)cc1 | 58.8% (active)
CO[C@H]1CN(C)C(=O)c2cc(NC(=O)Nc3ccc4c(c3)OCO4)ccc2OC[C@@H](C)NC[C@@H]1C | -36.2% (inactive)
CCCNC(=O)[C@H]1[C@H](CO)[C@H]2Cn3c(ccc(-c4cccc(F)c4)c3=O)[C@@H]1N2C(=O)CC | 4.62% (inactive)
CCOc1cc(C(=O)OCC(=O)Nc2cccc(C)c2)ccc1OCC(=O)N1CCOCC1 | 16.2% (inactive)
C[C@@H]1CCCCO[C@H](CN(C)S(=O)(=O)c2cn(C)cn2)[C@H](C)CN([C@H](C)CO)C(=O)c2cc(N(C)C)ccc2O1 | 10.5% (inactive)
CCNC(=O)C[C@@H]1CC[C@H]2[C@@H](COC[C@@H](O)CN2C(=O)c2cc(Cl)cc(Cl)c2)O1 | 11.4% (inactive)
O=C(Nc1ccccc1F)N1CC(=O)N2[C@H](C1)[C@H](c1ccc(C#Cc3ccc(F)cc3)cc1)[C@@H]2CO | 5.08% (inactive)
O=C(N[C@H]1CC[C@@H](CCNS(=O)(=O)c2ccc(F)cc2)O[C@@H]1CO)c1ccccn1 | 11.4% (inactive)
Cc1ccc(N2CCN(c3ccc([N+](=O)[O-])cn3)CC2)c(C)c1 | 4.63% (inactive)
C[C@@H]1CN([C@@H](C)CO)C(=O)c2cc(-c3ccc(F)cc3)cnc2O[C@H]1CN(C)C(=O)c1ccncc1 | 1.63% (inactive)
O=C(C[C@H]1C[C@@H]2c3cc(NC(=O)CC4CC4)ccc3O[C@@H]2[C@H](CO)O1)NCc1cccnc1 | 2.45% (inactive)
C[C@@H]1CN([C@H](C)CO)C(=O)c2cc(NC(=O)CCCCCC(=O)Nc3ccccc3N)ccc2O[C@H]1CN(C)Cc1ccncc1 | -8.39% (inactive)
Cc1cnc(NC(=O)c2ccccn2)s1 | 59.5% (active)
COC(=O)N(C)C[C@H]1OCc2ccccc2-c2ccccc2C(=O)N([C@@H](C)CO)C[C@H]1C | 2.52% (inactive)

Structure (SMILES) | inhibition
C[C@H]1CN([C@@H](C)CO)C(=O)CCCn2nncc2CO[C@@H]1CN(C)S(=O)(=O)c1ccccc1C#N | -2.41% (inactive)
O=C(CSc1ccccc1F)NC1CCS(=O)(=O)C1 (configuration not stated) | 23.4% (inactive)
O=C(O)CC(CC(=O)N1CCOCC1)c1ccccc1 (configuration not stated) | 7.83% (inactive)
Cn1cnc(S(=O)(=O)N2C[C@@H]3N[C@H](C2)C3c2ccc(-c3ccccc3F)cc2)c1 (some centres not stated) | 53% (active) and -30.1% (inactive)
Cc1nc(-c2ccccc2)cn2c1nc1ccccc12 | 3% (inactive)
N#C[C@H]1[C@H](c2ccc(C#Cc3ccc(F)cc3)cc2)[C@@H](CO)N1C(=O)C1CCCC1 | 16.6% (inactive)
O=S(=O)(Cc1noc(-c2ccc(OC(F)(F)F)cc2)n1)c1ccc(F)cc1 | -18.2% (inactive)
O=[N+]([O-])c1ccc(NS(=O)(=O)c2ccccc2)c(Cl)c1 | -13% (inactive)
Cn1cnc(S(=O)(=O)N2C[C@@H]3N[C@H](C2)C3c2ccc(/C=C/c3ccccc3)cc2)c1 (some centres not stated) | 7.15% (inactive) and -2.81% (inactive)
Cc1ccc(S(=O)(=O)N(C)C[C@@H]2Oc3ncc(-c4cc5ccccc5o4)cc3C(=O)N([C@H](C)CO)C[C@@H]2C)cc1 | 4.4% (inactive)
O=C(Nc1ccc2c(c1)[C@H]1C[C@@H](CC(=O)N3CCc4ccccc4C3)O[C@H](CO)[C@H]1O2)Nc1ccccc1F | 12.8% (inactive)
CC12CCC(=O)C=C1CCC1C2C(O)CC2(C)C1CCC2(O)C(O)CO (configuration not stated) | -20.1% (inactive)
CCOC(=O)C1=C(c2ccccc2)NC(=O)NC1c1cc(OC)c(OC)cc1OC (configuration not stated) | 8.83% (inactive)
Cc1noc(C)c1NC(=O)Nc1ccc2c(c1)CC(=O)N([C@H](C)CO)C[C@@H](C)[C@@H](CN(C)S(=O)(=O)c1ccc(Cl)cc1)O2 | 4.84% (inactive)
C=CCn1c(C)cc(C2=NNC(=NCC)SC2)c1C | 84.5% (active)
Cc1nc(=O)c(-c2ccccc2)c(C)n1-c1ccc(Br)cc1 | 4.28% (inactive)
O=C(Nc1nc2ccccc2s1)c1ccc2c(c1)OCO2 | 79.6% (active)
C(=N\Nc1ccc2ccccc2n1)/c1ccc2c(c1)OCO2 | 80.4% (active)
CN1c2ccc(Br)cc2[C@@H]2[C@@H](CCN2C(=O)C2CCCC2)[C@H]1CO | 1.06% (inactive)
COc1ccc2c3c(n(C)c2c1)[C@@H](CO)N(C(=O)c1ccccn1)CC31CN(C)C1 | 2.95% (inactive)
CN1C(=O)c2cc(NC(=O)C3CC3)ccc2OC[C@H]2O[C@H](CC(=O)O)CC[C@H]21 | -1.87% (inactive)
O=c1oc2ccccc2cc1-c1cn(-c2ccccc2)c(=S)[nH]1 | 102% (active)
COc1ccc(-c2cn(CC[C@H]3CC[C@@H](N)[C@H](CO)O3)nn2)cc1 | -5.75% (inactive)
C[C@@H]1CN([C@H](C)CO)C(=O)c2cc(-c3ccccc3)cnc2O[C@H]1CN(C)C(=O)NC1CCCC1 | 9.83% (inactive)

Structure (SMILES) | inhibition
COc1cncc(-c2cnc3sc(NCCc4ccccn4)nn23)c1 | 20.8% (inactive)
CCCN1[C@@H]2c3ccc(C4=CCCC4)c(=O)n3C[C@@H]2[C@@H](CO)[C@@H]1C(=O)NCc1ccccn1 | -8.46% (inactive)
C[C@@H]1CN([C@@H](C)CO)C(=O)c2cc(-c3ccc(C#N)cc3)cnc2O[C@@H]1CN(C)Cc1cccnc1 | 21.1% (inactive)
COc1cccc(C2SCC(=O)N2c2cccc(C)c2)c1OC (configuration not stated) | 7.83% (inactive)
C=CCN1CCN(C(=O)CCCc2ccccc2)CC1 | 66.7% (active)
O=C(C[C@H]1CC[C@H]2[C@@H](COC[C@@H](O)CN2Cc2ccccc2)O1)N[C@@H]1CCN(Cc2ccccc2)C1 | 1.95% (inactive)
Cc1cc(C)nc(NS(=O)(=O)c2ccc(N/C=C\C(=O)c3cccs3)cc2)n1 | 0.601% (inactive)
CCN1[C@@H]2Cn3c(ccc(-c4cccc(OC)c4)c3=O)[C@H]1[C@@H](C(=O)N(C)C)[C@@H]2CO | -2.29% (inactive)
COc1ccc2c3c([nH]c2c1)[C@H](CO)N(Cc1ccccc1Cl)CC31CN(C(=O)C2CC2)C1 | 6.3% (inactive)
CCOC(=O)/C=C/c1ccccc1O | -29.5% (inactive)
C[C@H](NC(=O)C[C@@H]1CC[C@@H]2[C@H](COC[C@@H](O)CN2Cc2cc(F)ccc2F)O1)c1ccccc1 | 4.84% (inactive)
CCc1sc(N2[C@@H](C#N)[C@@H](c3ccccc3-c3ccccc3)[C@@H]2CO)nc1C | 0.259% (inactive)
Cc1cc(C(=O)COC(=O)C2CC2)c(C)n1-c1ccc(F)cc1 | 81.6% (active)
CN1[C@H](C(=O)N2CCc3ccccc3C2)[C@@H](CO)[C@@H]2Cn3c(ccc(-c4cncnc4)c3=O)[C@@H]21 | 1.15% (inactive)
C[C@H](CO)N1C[C@H](C)[C@H](CN(C)C(=O)Nc2ccccc2C(F)(F)F)OCc2cn(nn2)CCCC1=O | 3.25% (inactive)
COC(=O)c1cc(NC2c3ccccc3C(=O)N2c2ccc(Cl)cn2)cc(C(=O)OC)c1 (configuration not stated) | -4.93% (inactive)
N#C[C@@H]1[C@H](c2ccc(C#Cc3cccc(F)c3)cc2)[C@@H](CO)N1C(=O)C1CCCC1 | 82.4% (active)
COc1ccc2c3c(n(C)c2c1)[C@H](CO)NCC31CCN(C(=O)Nc2ccccc2F)CC1 | -4.04% (inactive)
CCOc1ccc(NC(=O)C(C)N2C(=O)c3ccccc3C2=O)cc1 (configuration not stated) | -1.28% (inactive)
O=c1c2c(nc3cc(-c4cccc(Cl)c4)[nH]n13)CCCC2 | 53.6% (active)
O=C(C[C@H]1C=C[C@H](NC(=O)Cc2ccccn2)[C@@H](CO)O1)NCCc1ccccc1 | 12.4% (inactive)
COc1ccc2c(c1)c(=Cc1ccc(N(C)C)cc1)c1cc(-c3ccccc3)[n+](C)n12 | 102% (active)
O=C(CCc1ccccc1F)N1CCN(c2ccccc2)CC1 | -17% (inactive)
C[C@H]1CCCCO[C@H](CN(C)C(=O)Nc2ccccc2)[C@@H](C)CN([C@@H](C)CO)C(=O)c2cc(NC(=O)CCC(F)(F)F)ccc2O1 | 8.75% (inactive)
